# Calls of active or inactive are those of the source.
# What was measured:
# [1] = E. coli DRC41 culture turbidity changes, primary screen, E. coli filamentation inducer project, strain DRC41, OD650, 48 h (AID 1152);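 also: E. coli MC1000 strain DRC41 lacking acrAB efflux pump and sulA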; conditions: E. coli DRC41 (acrAB sulA); higher = more signal, called active from +8 up or from −8 down unless noted
# [2] = small-molecule binders of probe aLefty1, primary screen, biochemical, small-molecule microarray, 635/667 nm fluorescence (AID 1153); conditions: higher = more signal; small-molecule microarray, probe aLefty1, fluorescence unless noted;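 also: score merges spot fluorescence with signal-to-noise ratio from the scanned slide images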
# [3] = PSAC antagonists in infected red cells, primary screen, cell-based, P. falciparum Indochina, OD700, 1 h (AID 1154); conditions: P. falciparum Indochina infected RBC osmotic lysis; higher = more signal, called active from +8 up or from −8 down unless noted
# [4] = PSAC antagonists in infected red cells, primary screen, cell-based, P. falciparum Indochina, OD700, 2 h (AID 1155);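 also: lysis reports solute entry through the parasite surface anion channel PSAC; channel blockers reduce lysis of infected cells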; conditions: P. falciparum Indochina infected erythrocytes, osmotic lysis OD700; higher = more signal, called active from +8 up or from −8 down unless noted
# [5] = osmotic lysis modulators in infected erythrocytes, primary screen, PSAC antagonist project, cell-based, P. falciparum Indochina, OD700, 3 h (AID 1156); conditions: higher = more signal, called active from +8 up or from −8 down unless noted
# [6] = PSAC antagonists in infected red cells, primary screen, cell-based, P. falciparum Indochina, OD700, 18 h (AID 1157); conditions: P. falciparum Indochina infected erythrocytes, osmotic lysis OD700, 18 h; higher = more signal, called active from +8 up or from −8 down unless noted
# [7] = modulators of S6 phosphorylation in cells, primary screen, cell-based, A549, cytoblot, luminescence, serum-stimulated (AID 1158); conditions: A549 phospho-S6 cytoblot, 5 h, higher = more signal;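 also: serum-stimulated A549 lung adenocarcinoma cells; signal is phosphorylated S6 detected by cytoblot immunostaining with HRP secondary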
# [8] = biological target: NADPH oxidase 2 (Homo sapiens) (UniProt P04839); assay: NOX2-dependent H2O2 signal modulators, primary screen, NOX inhibitor project, cell-based, HEK293-NOX2, PMA-stimulated, Amplex Red fluorescence (AID 1159); conditions: 45 min; higher = more signal, called active from +8 up or from −8 down unless noted; also: test concentration not given here
# [9] = biological target: NADPH oxidase 4 (Homo sapiens) (UniProt Q9NPH5); assay: NOX4-dependent H2O2 signal modulators, primary screen, NOX inhibitor project, cell-based, HEK293-NOX4, tetracycline-induced, Amplex Red fluorescence (AID 1160); conditions: 45 min; higher = more signal, called active from +8 up or from −8 down unless noted
# [10] = biological target: NADPH oxidase 5 (Homo sapiens) (UniProt Q96PH1); assay: NOX5-dependent H2O2 signal modulators, primary screen, NOX inhibitor project, cell-based, HEK293-NOX5, Amplex Red fluorescence (AID 1161); conditions: HEK293-NOX5, ionomycin, 45 min, higher = more signal
# Chain of NADPH oxidase 5 (Homo sapiens) (Q96PH1 whole entry, looked up): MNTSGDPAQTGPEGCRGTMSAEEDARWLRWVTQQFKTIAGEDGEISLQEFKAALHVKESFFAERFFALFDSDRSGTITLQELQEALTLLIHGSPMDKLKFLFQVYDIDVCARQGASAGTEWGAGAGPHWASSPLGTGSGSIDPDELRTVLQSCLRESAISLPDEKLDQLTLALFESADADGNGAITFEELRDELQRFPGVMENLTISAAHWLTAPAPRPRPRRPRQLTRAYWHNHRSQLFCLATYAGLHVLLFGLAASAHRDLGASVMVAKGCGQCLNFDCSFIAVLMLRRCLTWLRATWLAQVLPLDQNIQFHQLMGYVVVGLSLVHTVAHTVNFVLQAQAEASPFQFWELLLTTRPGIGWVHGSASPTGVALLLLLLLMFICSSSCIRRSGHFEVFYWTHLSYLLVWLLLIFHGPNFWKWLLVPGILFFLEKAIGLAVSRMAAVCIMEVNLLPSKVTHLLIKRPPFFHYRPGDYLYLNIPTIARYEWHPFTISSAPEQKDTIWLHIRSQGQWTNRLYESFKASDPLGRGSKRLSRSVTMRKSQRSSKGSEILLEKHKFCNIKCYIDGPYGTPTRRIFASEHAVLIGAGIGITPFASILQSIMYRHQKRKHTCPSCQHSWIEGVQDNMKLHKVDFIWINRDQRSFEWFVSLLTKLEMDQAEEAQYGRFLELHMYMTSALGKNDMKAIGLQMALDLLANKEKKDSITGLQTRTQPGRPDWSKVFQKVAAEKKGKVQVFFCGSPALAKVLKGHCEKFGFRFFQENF
# Chain of NADPH oxidase 4 (Homo sapiens) (Q9NPH5 whole entry, looked up): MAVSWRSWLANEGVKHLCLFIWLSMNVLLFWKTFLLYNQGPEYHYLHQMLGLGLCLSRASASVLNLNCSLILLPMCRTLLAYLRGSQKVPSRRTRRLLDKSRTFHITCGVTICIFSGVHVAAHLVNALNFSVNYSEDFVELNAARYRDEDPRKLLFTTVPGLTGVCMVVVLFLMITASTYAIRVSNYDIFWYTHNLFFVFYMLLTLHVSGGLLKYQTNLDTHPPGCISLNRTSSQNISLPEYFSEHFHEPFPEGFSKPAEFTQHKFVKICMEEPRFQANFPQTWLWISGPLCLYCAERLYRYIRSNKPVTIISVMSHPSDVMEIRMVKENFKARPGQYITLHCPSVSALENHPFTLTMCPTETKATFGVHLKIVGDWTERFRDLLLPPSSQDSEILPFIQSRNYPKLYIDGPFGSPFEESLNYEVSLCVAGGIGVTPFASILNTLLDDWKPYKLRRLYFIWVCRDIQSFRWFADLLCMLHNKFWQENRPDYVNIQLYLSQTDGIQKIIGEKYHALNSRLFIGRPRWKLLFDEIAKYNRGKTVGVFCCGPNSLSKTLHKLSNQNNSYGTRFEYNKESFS
# Chain of NADPH oxidase 2 (Homo sapiens) (P04839 whole entry, looked up): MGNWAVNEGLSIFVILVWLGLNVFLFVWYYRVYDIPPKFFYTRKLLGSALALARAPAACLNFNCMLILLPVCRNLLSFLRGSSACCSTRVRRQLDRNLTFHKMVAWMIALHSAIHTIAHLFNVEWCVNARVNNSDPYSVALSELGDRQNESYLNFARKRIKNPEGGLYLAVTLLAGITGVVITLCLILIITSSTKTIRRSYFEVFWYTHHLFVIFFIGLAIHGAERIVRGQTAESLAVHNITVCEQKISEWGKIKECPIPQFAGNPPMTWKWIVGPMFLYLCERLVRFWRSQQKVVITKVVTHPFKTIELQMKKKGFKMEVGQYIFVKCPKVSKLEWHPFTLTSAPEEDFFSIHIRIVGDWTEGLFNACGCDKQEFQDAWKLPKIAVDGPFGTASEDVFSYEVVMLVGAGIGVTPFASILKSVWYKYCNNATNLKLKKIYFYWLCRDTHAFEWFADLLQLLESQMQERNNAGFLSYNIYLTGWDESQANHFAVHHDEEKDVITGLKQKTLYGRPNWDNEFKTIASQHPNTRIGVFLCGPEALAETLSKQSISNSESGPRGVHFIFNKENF
Structure (SMILES),z-score [1],composite z-score [2],z-score [3],z-score [4],z-score [5],z-score [6],z-score [7],z-score [8],z-score [9],z-score [10]
O=P(c1ccccc1)(c1ccccc1)N1CC2(CC2)CC(O)(c2ccccc2)C1 (stereo not given),-1.16 (inactive),0.276,0.492 (inactive),0.585 (inactive),0.483 (inactive),0.741 (inactive),0.0869,-0.356 (inactive),-0.976 (inactive),-2.94
COC(=O)[C@H]1[C@@H](O)[C@@]2(O)c3c(OC)cc(OC)cc3O[C@@]2(c2ccc(OC)cc2)[C@@H]1c1ccccc1,0.662 (inactive),-0.19,0.253 (inactive),0.0987 (inactive),-0.15 (inactive),-0.219 (inactive),-1.37,0.0111 (inactive),-0.0152 (inactive),0.219
COc1cc2c(cc1O)C(C)N(C)CC2 (stereo not given),1.01 (inactive),0.026,0.726 (inactive),0.0698 (inactive),-0.306 (inactive),0.107 (inactive),-0.0939,-2.93 (inactive),-1.92 (inactive),-2.86
COC(=O)[C@@]1(Cc2ccc(F)cc2)[C@H]2c3cc(C(=O)N(C)C)[nH]c3C[C@H]2CN1C(=O)c1ccccc1,-0.652 [setting not given] (inactive),0.0738 [setting not given],1.37 [setting not given] (inactive),0.0978 [setting not given] (inactive),0.219 [setting not given] (inactive),0.641 [setting not given] (inactive),-0.393,0.33 [setting not given] (inactive),0.502 [setting not given] (inactive),-0.936
CCCc1cc2c(n1CCO)C(C)C1CN(C(=O)c3ccccc3)C(C)(C(=O)OC)C21 (stereo not given),-1.14 (inactive),0.549,2.33 (inactive),0.196 (inactive),0.101 (inactive),0.618 (inactive),-0.199,0.0961 (inactive),-2.55 (inactive),-2.35
C=C(CC1(CNP(=O)(c2ccccc2)c2ccccc2)CC1)c1ccccc1,-0.822 (inactive),0.241,1.41 (inactive),0.453 (inactive),1.07 (inactive),0.519 (inactive),-0.254,-0.335 (inactive),-0.4 (inactive),-2.42
C[C@@H]1Cc2c(cnc3c2CN(C)CC3)CO1,-0.397 (inactive),-0.152,-0.0969 (inactive),-0.0787 (inactive),0.123 (inactive),0.0517 (inactive),-0.0609,1.5 (inactive),0.188 (inactive),-0.719
C[C@@H]1OC=C2[C@@H](O)[C@H]3O[C@H]3C(=O)[C@]23[C@H]1[C@H]1C2=C([C@@H](O)[C@H]4O[C@H]4C2=O)[C@@H]3O[C@@H]1C,-0.418 (inactive),-0.27,-0.531 (inactive),0.407 (inactive),-0.655 (inactive),0.0502 (inactive),0.0176,1.2 (inactive),0.214 (inactive),-0.31
